Results published in PubChem BioAssay (EPA / NIEHS).
Values joined by “and” are separate entries in the source; they are usually repeats but may differ in a detail not shown here. Identical values can stand only once. A structure can be active in one record and inactive in another. Active and inactive are the calls of the source. The calls were made as follows: active = hit-call score of the fitted dose curve at least 0.9, where 1 is the maximum; inactive = score below 0.9.

Experiments:
[1] = APR_HepG2_P-H2AX_72hr: Apredica 72-hour HepG2 Assay for H2AX Phosphorylation (AID 2282916); conditions: imaging, actives raise or lower the signal;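 also: phospho-histone H2A.x immunostain intensity per cell marking DNA damage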
Method in brief: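 Readout: phospho-H2A.x immunofluorescence (FITC secondary) plus Hoechst nuclear stain, high-content imaging at 20x, six fields/well. HepG2, 72 hr compound exposure, 0.39–200 uM, final DMSO 0.5% v/v. Gain or loss fitted relative to DMSO baseline.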

[2] = APR_HepG2_MitoMembPot_72hr: Apredica 72-hour HepG2 Assay for Mitochondrial Membrane Potential (AID 2282917); conditions: imaging, actives raise or lower the signal
Method in brief: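 HepG2 cells dosed 72 hr with compound at 0.39–200 uM in duplicate, 0.5% v/v DMSO final. Mitochondria stained with 250 nM MitoTracker Red CMXRos for 30 min before formaldehyde fixation, imaged by high-content fluorescence; bidirectional fit versus DMSO.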

[3] = APR_HepG2_MitoticArrest_72hr: Apredica 72-hour HepG2 Assay for Mitotic Arrest (AID 2282918); conditions: high-content imaging, actives raise or lower the signal
Method in brief: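 High-content imaging of fixed human HepG2 cells after 72 h compound exposure (0.39–200 uM, duplicates, 0.5% DMSO); mitotic arrest scored from phospho-histone H3 and nuclear Hoechst staining relative to DMSO.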

[4] = APR_HepG2_MicrotubuleCSK_72hr: Apredica 72-hour HepG2 Assay for Microtubule CSK Stabilty (AID 2282919); conditions: HepG2 microtubule cytoskeleton, high-content imaging, actives raise or lower the signal
Method in brief: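 HepG2, 72 hr cmpd exposure, 0.39–200 uM (10 pts, duplicate), 0.5% DMSO. 3.7% formaldehyde fix, 0.5% Triton perm, anti-alpha-tubulin/Cy5 plus Hoechst. HCS fluorescence intensity; bidirectional fit vs DMSO baseline; taxol as positive control.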

[5] = APR_HepG2_StressKinase_72hr: Apredica 72-hour HepG2 Assay for Stress Kinase (AID 2282921); conditions: HepG2 stress kinase (phospho-c-Jun) imaging, actives raise or lower the signal
Method in brief: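 Phospho-c-Jun immunofluorescence measured by high-content imaging at 20x, six fields per well; bidirectional curve fitting against DMSO as baseline. Dosing: 0.39–200 uM, 72 h, 0.5% DMSO final.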

[6] = APR_HepG2_StressKinase_24hr: Apredica 24-hour HepG2 Assay for Stress Kinase (AID 2282922); conditions: HepG2 stress kinase (phospho-c-Jun) imaging, actives raise or lower the signal
Method in brief: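 Read-out: phospho-c-Jun immunofluorescence (Cy3 secondary) quantified by high-content imaging at 20x, nuclei defined by Hoechst 33342. Human HepG2 liver cells dosed 24 hr, 0.39–200 uM, DMSO 0.5% v/v; gain or loss of signal fitted relative to DMSO.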

[7] = APR_HepG2_p53Act_72hr: Apredica 72-hour HepG2 Assay for p53 Activation (AID 2282923); conditions: high-content imaging, actives raise or lower the signal;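 also: average cellular p53 protein immunofluorescence intensity in HepG2 cells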
Method in brief: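 Readout: p53 immunofluorescence quantified by automated high-content imaging at 20x, six fields per well, nuclei located via Hoechst. Dosing ran 72 hr over ten concentrations from 0.39 to 200 uM; bidirectional curve fitting against DMSO baseline.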

[8] = APR_HepG2_MitoMass_72hr: Apredica 72-hour HepG2 Assay for Mitochondrial Mass (AID 2282924); conditions: high-content imaging, actives raise or lower the signal;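 also: MitoTracker Red CMXRos stain intensity per cell imaged as mitochondrial mass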
Method in brief: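 Read-out: MitoTracker Red fluorescence intensity from automated imaging (20x, six fields per well) in human HepG2 liver cells. Dosing ran 72 hr, 0.39–200 uM, 0.5% DMSO; bidirectional curve fitting versus DMSO baseline.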

[9] = APR_HepG2_NuclearSize_72hr: Apredica 72-hour HepG2 Assay for Nuclear Size (AID 2282925); conditions: high-content imaging, actives raise or lower the signal
Method in brief: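 Read-out: nuclear diameter from Hoechst 33342 images (ArrayScan, 20x, six fields/well), via cell-cycle image analysis. HepG2 were dosed 0.39–200 uM for 72 hr in 0.5% DMSO. Bidirectional fit relative to DMSO.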

[10] = ATG_CRE_CIS: Attagene CIS-FACTORIAL HepG2 Assay for human cAMP Responsive Element (CRE) binding protein 3 (AID 2282926); conditions: HepG2 CRE cis-reporter, Attagene multiplexed mRNA; actives raise or lower the signal
Method in brief: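 Endogenous transcription factor activity read via CRE-regulated reporter transcripts in transfected HepG2 cells. After 24 h exposure, RNA was reverse-transcribed, amplified, fluorescently labelled and sized by capillary electrophoresis; gain or loss fitted against DMSO.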

[11] = molecular target: CCAAT/enhancer-binding protein beta (Homo sapiens) (UniProt P17676); assay: ATG_C_EBP_CIS: Attagene CIS-FACTORIAL HepG2 Assay for human CCAAT/Enhancer Binding Protein (C/EBP) beta (AID 2282927); conditions: HepG2 Attagene cis-factorial transcription factor reporter; actives raise or lower the signal
Sequence of CCAAT/enhancer-binding protein beta (Homo sapiens) (P17676 whole entry, looked up): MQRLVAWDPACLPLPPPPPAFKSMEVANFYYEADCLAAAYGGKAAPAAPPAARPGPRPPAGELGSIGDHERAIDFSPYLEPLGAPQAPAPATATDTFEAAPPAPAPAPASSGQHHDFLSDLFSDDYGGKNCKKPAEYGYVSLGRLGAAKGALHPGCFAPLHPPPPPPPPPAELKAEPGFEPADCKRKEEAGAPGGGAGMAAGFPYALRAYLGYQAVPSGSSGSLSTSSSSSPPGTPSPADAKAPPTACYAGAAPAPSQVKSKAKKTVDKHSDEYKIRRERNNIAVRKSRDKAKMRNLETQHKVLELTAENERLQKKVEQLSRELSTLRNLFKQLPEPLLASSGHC
Method in brief: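 HepG2, transient MRTU transfection, 24 h treatment. RT-PCR plus CE fluorescence; DMSO negative control, bidirectional fit.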

[12] = ATG_CMV_CIS: Attagene CIS-FACTORIAL HepG2 Assay for human CMV (Internal Marker) (AID 2282928); conditions: HepG2 CMV promoter reporter, transcription factor profiling; actives raise or lower the signal;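 also: endpoint acts as a background internal control marker rather than a target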
Method in brief: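 Readout: fluorescent reporter cDNA fragments separated by capillary electrophoresis after RT-PCR and HpaI cut. Cells: HepG2 carrying transfected cis-promoter reporter constructs, dosed 24 h. Endpoint serves as background internal-marker control, fit bidirectionally versus DMSO.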

[13] = ATG_DR4_LXR_CIS: Attagene CIS-FACTORIAL HepG2 Assay for human Liver X Receptor (LXR), DR4 submotif (AID 2282929); conditions: HepG2 Attagene DR4 cis-reporter, mRNA transcription; actives raise or lower the signal
Method in brief: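 HepG2 cells transiently transfected with cis-promoter-driven multiplexed reporter units (DR4 element) were dosed for 24 h. Reporter mRNA was quantified by RT-PCR, fluorescent primer extension, HpaI digestion and capillary electrophoresis; bidirectional fitting versus DMSO baseline.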

[14] = molecular target: Aryl hydrocarbon receptor (Homo sapiens) (UniProt P35869); assay: ATG_Ahr_CIS: Attagene CIS-FACTORIAL HepG2 Assay for human Aryl Hydrocarbon Receptor (Ahr) (AID 2282930); conditions: HepG2 AhR cis-factorial reporter transcription; actives raise or lower the signal
Sequence of Aryl hydrocarbon receptor (Homo sapiens) (P35869 whole entry, looked up): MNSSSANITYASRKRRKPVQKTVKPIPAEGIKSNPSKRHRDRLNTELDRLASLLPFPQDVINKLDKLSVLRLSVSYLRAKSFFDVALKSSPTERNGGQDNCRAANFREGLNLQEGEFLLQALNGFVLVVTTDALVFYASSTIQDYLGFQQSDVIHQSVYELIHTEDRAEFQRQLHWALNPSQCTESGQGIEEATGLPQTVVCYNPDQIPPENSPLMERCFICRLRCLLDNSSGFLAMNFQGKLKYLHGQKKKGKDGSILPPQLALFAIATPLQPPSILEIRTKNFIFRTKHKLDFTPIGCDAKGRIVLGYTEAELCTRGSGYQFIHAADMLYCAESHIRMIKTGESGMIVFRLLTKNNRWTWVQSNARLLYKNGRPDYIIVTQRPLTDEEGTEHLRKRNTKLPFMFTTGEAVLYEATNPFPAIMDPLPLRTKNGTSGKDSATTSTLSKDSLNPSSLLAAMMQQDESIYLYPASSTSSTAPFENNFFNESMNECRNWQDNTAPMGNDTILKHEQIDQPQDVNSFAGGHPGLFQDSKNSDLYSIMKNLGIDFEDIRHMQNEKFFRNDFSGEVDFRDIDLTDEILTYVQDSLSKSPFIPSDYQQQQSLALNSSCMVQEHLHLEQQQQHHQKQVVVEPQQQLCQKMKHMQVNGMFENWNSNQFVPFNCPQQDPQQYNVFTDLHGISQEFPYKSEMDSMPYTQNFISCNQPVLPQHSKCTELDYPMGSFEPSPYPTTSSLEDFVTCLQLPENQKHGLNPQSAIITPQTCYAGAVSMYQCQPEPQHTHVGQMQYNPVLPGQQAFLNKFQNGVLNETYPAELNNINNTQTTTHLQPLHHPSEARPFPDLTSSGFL
Method in brief: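 Endogenous factor activity is tracked through cis-promoter reporter units transfected into HepG2 cells. Transcript levels at 24 h are read by fluorescent RT-PCR and capillary electrophoresis, with activity in either direction scored relative to DMSO.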

[15] = ATG_AP_1_CIS: Attagene CIS-FACTORIAL HepG2 Assay for human Activator Protein 1 (AP-1) (AID 2282931); conditions: HepG2 Attagene cis-factorial AP-1 reporter mRNA; actives raise or lower the signal
Method in brief: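 HepG2 cells transiently transfected with cis-element-driven multiplex reporter units; 24 h compound exposure. Reporter mRNA quantified by RT-PCR, FAM-labelled fragments resolved by capillary electrophoresis; bidirectional fit versus DMSO baseline.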

[16] = ATG_AP_2_CIS: Attagene CIS-FACTORIAL HepG2 Assay for human Activator Protein 2 (AP-2) (AID 2282932); conditions: HepG2 AP-2 cis-reporter, Attagene transcription factor profiling; actives raise or lower the signal
Method in brief: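 Read-out: fluorescent reporter mRNA via RT-PCR and capillary electrophoresis, 24 h post-dose in transiently transfected HepG2. Endogenous factors drive cis-promoter reporters; gain or loss of signal fitted bidirectionally against DMSO.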

[17] = ATG_BRE_CIS: Attagene CIS-FACTORIAL HepG2 Assay for human Bone Morphogenetic Protein (BMP) Response Element (BRE) (AID 2282933); conditions: HepG2 BMP response element reporter, Attagene transcription factor profiling; actives raise or lower the signal
Method in brief: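 HepG2 cells transiently transfected with multiplexed cis-element reporter units were dosed with chemical for 24 h. Reporter mRNA was measured by RT-PCR with fluorescent labelling, HpaI digestion and capillary electrophoresis; bidirectional fitting relative to DMSO.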

[18] = molecular target: Transcription factor E2F1 (Homo sapiens) (UniProt Q01094); assay: ATG_E2F_CIS: Attagene CIS-FACTORIAL HepG2 Assay for human E2F Transcription Factor 1 (AID 2282935); conditions: HepG2 Attagene cis-reporter, E2F reporter RNA transcripts; actives raise or lower the signal
Sequence of Transcription factor E2F1 (Homo sapiens) (Q01094 whole entry, looked up): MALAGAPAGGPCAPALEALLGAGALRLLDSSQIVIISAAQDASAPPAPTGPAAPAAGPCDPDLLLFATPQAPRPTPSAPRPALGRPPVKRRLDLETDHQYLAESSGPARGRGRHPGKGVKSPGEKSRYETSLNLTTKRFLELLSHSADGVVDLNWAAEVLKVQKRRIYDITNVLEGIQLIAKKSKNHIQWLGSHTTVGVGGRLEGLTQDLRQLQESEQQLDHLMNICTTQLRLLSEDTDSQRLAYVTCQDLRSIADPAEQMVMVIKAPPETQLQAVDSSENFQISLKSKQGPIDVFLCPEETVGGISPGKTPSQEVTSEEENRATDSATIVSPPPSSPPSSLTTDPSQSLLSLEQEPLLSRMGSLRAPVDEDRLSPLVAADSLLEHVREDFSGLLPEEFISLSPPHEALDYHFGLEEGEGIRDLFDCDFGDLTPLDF
Method in brief: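 Transient MRTU transfection of HepG2; 24 h compound exposure; RNA → oligo(dT) RT → PCR → FAM label → HpaI cut → CE fluorescence. Gain/loss of signal fit against DMSO.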

[19] = APR_HepG2_P-H2AX_24hr: Apredica 24-hour HepG2 Assay for H2AX Phosphorylation (AID 2282920); conditions: high-content imaging, actives raise or lower the signal
Method in brief: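 High-content imaging of phospho-histone H2A.x immunofluorescence, nuclei counterstained with Hoechst 33342, in fixed HepG2 cells. Compounds ran 0.39–200 uM in duplicate for 24 h, final DMSO 0.5%. Signal change fitted both directions against DMSO.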

Measured: AC50

O=S(=O)(O)C(F)(F)C(F)(F)C(F)(F)C(F)(F)F
inactive: [1] | [2] | [3] | [4] | [5] | [6] | [7] | [8] | [9] | [10] | [11] | [12] | [13] | [14] | [15] | [16] | [17] | [18]
active: [14] 110 µM

Oc1c(Cl)c(Cl)c(Cl)c(Cl)c1Cl
inactive: [1] | [2] | [3] | [4] | [19] | [5] | [6] | [8] | [9] | [11] | [13] | [15] | [16] | [18]
active: [11] 13.7 µM | [12] 28.7 µM and 8.37 µM and 39.7 µM | [13] 31.6 µM and 34.8 µM | [14] 14 µM and 6.01 µM and 874 nM | [15] 13.7 µM and 3.6 µM | [16] 26.1 µM | [17] 13.6 µM and 18.2 µM and 31.3 µM
